The text below walks through data of article PMC4336329 (PLoS ONE, 2015).

Each structure is given as a SMILES string. About 14,000 (4.5%) of roughly 310,000 compounds showed an effect of 50% or more. Effects have a minus sign here. The full list was thinned out, with strong results kept by preference.
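Further: peak tail current of the secondary pulse compared with the same well before compound.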

Chain of human ether-à-go-go-related gene (hERG) potassium channel (Q12809 whole entry, looked up): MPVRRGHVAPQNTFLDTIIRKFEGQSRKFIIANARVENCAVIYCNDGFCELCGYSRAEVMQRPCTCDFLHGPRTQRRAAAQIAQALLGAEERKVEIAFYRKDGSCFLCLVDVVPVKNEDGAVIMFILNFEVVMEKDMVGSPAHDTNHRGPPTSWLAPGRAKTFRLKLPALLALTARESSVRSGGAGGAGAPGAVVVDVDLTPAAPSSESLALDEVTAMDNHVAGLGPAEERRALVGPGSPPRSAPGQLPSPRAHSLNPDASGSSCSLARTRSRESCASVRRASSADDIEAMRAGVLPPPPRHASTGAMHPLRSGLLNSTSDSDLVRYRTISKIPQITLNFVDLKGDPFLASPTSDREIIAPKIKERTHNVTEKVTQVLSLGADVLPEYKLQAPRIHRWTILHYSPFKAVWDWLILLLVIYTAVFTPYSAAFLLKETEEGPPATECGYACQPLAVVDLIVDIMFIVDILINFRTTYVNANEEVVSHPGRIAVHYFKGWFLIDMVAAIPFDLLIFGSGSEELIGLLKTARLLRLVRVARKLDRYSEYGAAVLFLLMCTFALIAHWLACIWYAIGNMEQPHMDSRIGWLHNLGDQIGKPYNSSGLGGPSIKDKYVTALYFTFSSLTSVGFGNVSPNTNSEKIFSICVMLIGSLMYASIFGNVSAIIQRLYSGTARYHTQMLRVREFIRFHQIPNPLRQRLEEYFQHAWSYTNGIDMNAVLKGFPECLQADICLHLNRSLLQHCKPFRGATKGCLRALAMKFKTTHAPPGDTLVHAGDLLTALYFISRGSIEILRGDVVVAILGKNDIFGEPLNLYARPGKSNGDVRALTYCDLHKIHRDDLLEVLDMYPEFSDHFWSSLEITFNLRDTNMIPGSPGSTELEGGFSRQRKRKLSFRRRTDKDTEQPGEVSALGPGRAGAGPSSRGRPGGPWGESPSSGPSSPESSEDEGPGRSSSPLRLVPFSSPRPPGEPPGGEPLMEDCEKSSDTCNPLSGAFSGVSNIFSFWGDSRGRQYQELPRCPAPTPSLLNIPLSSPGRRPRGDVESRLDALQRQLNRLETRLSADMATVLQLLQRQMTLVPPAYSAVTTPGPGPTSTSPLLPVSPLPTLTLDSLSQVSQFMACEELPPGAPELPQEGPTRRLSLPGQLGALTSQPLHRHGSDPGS

The target in the test is human ether-à-go-go-related gene (hERG) potassium channel (human, UniProt Q12809). Description: primary screen, population patch clamp on CHO cells stably expressing hERG; higher = less effect of the substance. The protocol:
Briefly, Chinese hamster ovary (CHO) cells stably expressing the hERG channel were dislodged from tissue culture flasks and dispensed into PPC plates. […] During the recording, background leak currents were estimated by a 100 ms step to -80 mV from an initial holding potential of -70 mV and subtracted from the subsequent current measurement. The campaign was conducted in two phases using slight differences in recording protocol. In the first phase, the initial voltage pulse used a 100 ms step to -30 mV from a holding potential of -70 mV, a 2 s conditioning step to +25 mV, and a 2 s test step to -30 mV. During the second phase of the screen, the potential during the conditioning step was raised to +45 mV. In both phases of the campaign, a secondary voltage pulse was applied using the same parameters as the second phase initial pulse. The initial and secondary pulses were applied in the absence of compound, and upon application of 1 μM and 10 μM test concentrations. […]
Consider `Cc1cccc(-c2ccc(NC(=O)C3CCN(CC4CC4)CC3)cc2)c1`, for which the “hERG current change (%, negative = inhibition) at 10uM” value is on record as -70.9%.

On to `O=C(CSC(=S)N1CCOCC1)Nc1nccs1`, for which the “hERG current change (%, negative = inhibition) at 10uM” value was -1.54%.

As to `Cc1ccccc1NC(=O)c1cccnc1`, the “hERG current change (%, negative = inhibition) at 10uM” value is -7.59%.

Turning to `CC(=O)N1CCN(c2nnc(-c3ccc(C)cc3)c3ccccc23)CC1`, the “hERG current change (%, negative = inhibition) at 10uM” value is listed as -38.6%.

On to `CC(=O)N1CCc2c(sc(NC(=O)CS(=O)(=O)c3ccc(F)cc3)c2C(N)=O)C1`, for which the “hERG current change (%, negative = inhibition) at 10uM” value is recorded as 15.7%.

`CC(C)Cc1nnc(NC(=O)CCC(=O)N2CCC3(CC2)OCCO3)s1`: the “hERG current change (%, negative = inhibition) at 10uM” value is 12.3%.

Regarding `C/C(Cl)=C\Cn1c(NCCc2ccccc2)nc2c1c(=O)n(C)c(=O)n2C`, the “hERG current change (%, negative = inhibition) at 10uM” value was -9.3%.

In the case of `CCOC(=O)N1CCN(CC(O)COC2CC(C)CCC2C(C)C)CC1.Cl` (stereo not shown), the “hERG current change (%, negative = inhibition) at 10uM” value is recorded as -33.1%.

Turning to `CCN(CC)CCCn1c2c(c(SCC(=O)Nc3ccc(OC(F)(F)F)cc3)nc1=O)CCC2`, the “hERG current change (%, negative = inhibition) at 10uM” value was -67.7%.

Take `CCn1cc(C(=O)Nc2ncccc2O)c(=O)c2cc(F)c(N3CCN(C(=O)c4ccco4)CC3)cc21`: the “hERG current change (%, negative = inhibition) at 10uM” value is recorded as 1.98%.

For the molecule `COC(=O)c1sc(N2C(=O)C(O)=C(C(=O)c3ccc(C)o3)C2c2ccco2)nc1C` (stereo not shown), the “hERG current change (%, negative = inhibition) at 10uM” value was -4.73%.

On to `CN1CCN(CCCC(=O)c2ccc(C3CCCC3)cc2)CC1.Cl.O`, for which the “hERG current change (%, negative = inhibition) at 10uM” value is reported as -50%.

Regarding `O=C(NCc1ccc(F)cc1)NC(=O)c1ccc(Cl)cc1`, the “hERG current change (%, negative = inhibition) at 10uM” value is given as 8.5%.

`CCN(CC)CCCOC(=O)c1ccc(OC)cc1O.Cl`: the “hERG current change (%, negative = inhibition) at 10uM” value was determined as -40.9%.

For the molecule `CCOC(=O)c1ccc(S(=O)(=O)NNC(=O)COc2cccc(C)c2)cc1`, the “hERG current change (%, negative = inhibition) at 10uM” value was determined as 34.6%.

Take `CCCN(Cc1ccccc1)C(=S)Nc1ccc(C(C)=O)cc1`: the “hERG current change (%, negative = inhibition) at 10uM” value came to -12.1%.

`O=C(CCNS(=O)(=O)c1cccc2nsnc12)NCCc1ccccc1`: the “hERG current change (%, negative = inhibition) at 10uM” value is -4.18%.

Regarding `Cc1ccc(C(=O)OC2CCN(c3ccc([N+](=O)[O-])cc3)CC2)cc1`, the “hERG current change (%, negative = inhibition) at 10uM” value is given as -1.78%.

For the molecule `CC(=O)NC(Cc1ccccc1C)C(=O)NC1CCN(C(=O)c2cccc(C)c2)CC1` (stereo not shown), the “hERG current change (%, negative = inhibition) at 10uM” value is given as 34.5%.

`C/C(=N\OCC(=O)Nn1c(C)nc2ccccc2c1=O)c1ccccc1`: the “hERG current change (%, negative = inhibition) at 10uM” value is given as -13.8%.

`COc1ccc(-n2c(SCC(=O)NNC(=O)c3ccc(C)cc3)nnc2-c2ccncc2)cc1`: the “hERG current change (%, negative = inhibition) at 10uM” value is recorded as -58.6%.

Turning to `O=C(CN1C(=O)c2ccccc2S1(=O)=O)N1CCN(Cc2ccc3c(c2)OCO3)CC1`, the “hERG current change (%, negative = inhibition) at 10uM” value is -12.8%.

`Cc1occc1-c1nnc(SCC(=O)NC2CCCC2)n1C`: the “hERG current change (%, negative = inhibition) at 10uM” value came out at 15.5%.

In the case of `C=CCNCCCCOc1ccc(Br)cc1C.O=C(O)C(=O)O`, the “hERG current change (%, negative = inhibition) at 10uM” value is listed as -41%.

Turning to `CN1CCN(c2ccc(NC(=O)COc3ccccc3Cl)cc2)CC1`, the “hERG current change (%, negative = inhibition) at 10uM” value worked out at -29.2%.

Take `COC(=O)c1ccc(-c2noc(CN(Cc3ccccn3)CC3CCCO3)n2)cc1` (stereo not shown): the “hERG current change (%, negative = inhibition) at 10uM” value is reported as -75%.

As for `COc1cccc(OC)c1NC(=O)CN1CCC(NC(=O)c2cccc(F)c2)CC1`, the “hERG current change (%, negative = inhibition) at 10uM” value is recorded as 1.5%.

For `O=C(NCc1cccc(Cl)c1)c1cccc(S(=O)(=O)N2CCCCC2)c1`, the “hERG current change (%, negative = inhibition) at 10uM” value was 7.08%.

For `CC(C)(C)NCC(=O)N/N=C/c1ccc(OCc2ccccc2)cc1`, the “hERG current change (%, negative = inhibition) at 10uM” value is reported as -60.5%.

With `O=C(COC(=O)CC1CC2CCC1C2)NC(=O)NCc1ccco1` (stereo not shown), the “hERG current change (%, negative = inhibition) at 10uM” value is recorded as -4.89%.

For the molecule `CCC(=O)N1CCN(c2ccc(Cl)cc2NC(=O)c2ccc(N3CCCC3)c([N+](=O)[O-])c2)CC1`, the “hERG current change (%, negative = inhibition) at 10uM” value is recorded as -6.9%.

Consider `COc1ccc(/C=N/n2cncn2)cc1Cn1nc(C)c([N+](=O)[O-])c1C`, for which the “hERG current change (%, negative = inhibition) at 10uM” value is -53.6%.

Regarding `Cc1oc(-c2ccc(Cl)cc2)nc1CN1CCCC(C(=O)NCCCN2CCOCC2)C1` (stereo not shown), the “hERG current change (%, negative = inhibition) at 10uM” value was -19.4%.

`CN1C(=O)C(=Cc2ccc(N3CCCCCC3)cc2)C(=O)N(C)C1=O`: the “hERG current change (%, negative = inhibition) at 10uM” value is on record as 13.1%.

As for `CSCC(=O)N1CCCC(CNC(=O)c2ccc(-c3ccccc3)cc2)C1` (stereo not shown), the “hERG current change (%, negative = inhibition) at 10uM” value was -28.5%.

For the molecule `COc1ccc(C(=O)N/N=C/c2ccc(N3CCOCC3)s2)cc1OC`, the “hERG current change (%, negative = inhibition) at 10uM” value was 11.6%.

With `Cc1ccc([N+](=O)[O-])cc1N=C(c1ccc([N+](=O)[O-])cc1)N1CCOCC1`, the “hERG current change (%, negative = inhibition) at 10uM” value is reported as -20.8%.

`CC1CCN(CCc2nc3cc(NC(=O)C(C)C)ccc3n2C)CC1`: the “hERG current change (%, negative = inhibition) at 10uM” value was determined as -0.549%.

Take `COCc1ccc(CN2CCCC(C(=O)Nc3ccc(-c4cccc(OC)c4)cc3)C2)o1` (stereo not shown): the “hERG current change (%, negative = inhibition) at 10uM” value is listed as -0.711%.

`O=S(=O)(c1cccs1)N1CCN(CC(O)COC2CCCc3ccccc32)CC1` (stereo not shown): the “hERG current change (%, negative = inhibition) at 10uM” value came to -25.1%.
